Among the data in PubChem BioAssay AID1626 (SRMLSC, 2009) are inhibition values, retold here.

Hit rate of the full screen: of about 220,000 compounds, about 2,000 (0.91%) were called active. Another 2% or so got no clear call; they are omitted. Only a sample is shown. Results with a measured potency or affinity are listed apart. A number with no mark means an inactive call. Rule as the data show it: inconclusive = inhibition above about 80% without an active follow-up result; inactive = below that; test concentration not stated here.

The term inhibition denotes the change of the read-out against control, counted positive when it falls.

The nature of this experiment: M. tuberculosis H37Rv growth inhibitors, H37Rv strain (AID 1626).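 Also: bacteria incubated seven days before Alamar blue readout; 0% = bacteria only wells and 100% = bacteria with antibiotic wells.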 The following applies: stronger effect = higher value, concentration not given here.
With `CC(NC(=S)Nc1ccc([N+](=O)[O-])cc1)c1ccncc1` (stereo unspecified), the inhibition is 2.79%.

In the case of `CC(C)(C)Nc1nc(SCc2ccccc2)nc(N2CCOCC2)n1`, the inhibition was 1.1%.

Regarding `O=C(NCc1ccco1)C(=O)NCC1OCCN1S(=O)(=O)c1ccc(F)cc1` (stereo unspecified), the inhibition is 0.03%.

In the case of `Nc1c2c(nc3ccccc13)N(C1CCCCC1)CC2`, the inhibition is 1.71%.

Turning to `Nc1c2c(nc3ccc(Br)cc13)N(c1ccccc1)CC2`, the inhibition is 14.3%.

Take `COC(=O)c1cnn(-c2nc3c(C)cccc3s2)c1C`: the inhibition is -0.32%.

Take `CCOC(=O)c1cnn(-c2nc3c(C)cccc3s2)c1C`: the inhibition was -7.79%.

Regarding `O=C(O)COCc1nc2ccccc2s1`, the inhibition was 0.38%.

Take `O=C(Nc1cccc(Cl)c1N1CCOCC1)c1ccc([N+](=O)[O-])o1`: the inhibition was 1.19%.

On to `CC(=O)N1CCN(c2ccc(NC(=O)c3ccc(N4CCCC4)c([N+](=O)[O-])c3)cc2Cl)CC1`, for which the inhibition is 44.6%.

In the case of `CCCC(=O)N1CCN(c2ccc(NC(=O)c3ccco3)cc2)CC1`, the inhibition was -4.48%.

For the compound `O=C(Nc1ccc(N2CCOCC2)c(Cl)c1)c1ccc(Br)o1`, the inhibition is 5.36%.

For the compound `O=C(Nc1cccc(Cl)c1N1CCCCC1)c1ccc(N2CCOCC2)c([N+](=O)[O-])c1`, the inhibition is 2.9%.

Consider `CCCC(=O)N1CCN(c2ccc([N+](=O)[O-])cc2Cl)CC1`, for which the inhibition is 6.77%.

For `CCCC(=O)N1CCN(c2ccc(NC(=O)c3ccc(Br)o3)cc2)CC1`, the inhibition is -2.24%.

For the compound `CCCC(=O)N1CCN(c2ccc(NC(=O)c3cc4ccccc4o3)cc2Cl)CC1`, the inhibition is 11%.

Regarding `O=C(O)c1ccc(NC(=O)C2C3CCC(C3)C2C(=O)O)cc1` (stereo unspecified), the inhibition was 0.17%.

As to `Cn1nc(-c2ccccc2)cc1NC(=O)Nc1ccc(C(C)(C)C)cc1`, the inhibition was 8.89%.

On to `Cn1ncc(Br)c1NC(=O)Nc1ccc(OC(F)(F)F)cc1`, for which the inhibition was 5.76%.

Regarding `COc1ccc(S(=O)(=O)N2CCCC(C(=O)NCc3ccncc3)C2)cc1` (stereo unspecified), the inhibition is -3.7%.

Take `CN(C)/C=C/C(=O)c1ccc(N2CCN(c3ncc(C(F)(F)F)cc3Cl)CC2)cc1`: the inhibition was -11.4%.

For the compound `CCOC1(OCC)C(c2ccc(N)cc2)C(C#N)(C#N)C1(OCC)OCC` (stereo unspecified), the inhibition is -7.48%.

Consider `CC(C)(C)S(=O)(=O)c1cnc(-c2ccccn2)nc1N`, for which the inhibition was -8.12%.

On to `COc1ccc(-c2nnc(SCC#CCO)o2)cc1OC`, for which the inhibition is -8.82%.

As to `COc1ccc(-c2nnc(SCC(=O)c3cccs3)o2)cc1`, the inhibition was 12.7%.

In the case of `OCC#CCSc1nnc(-c2ccncc2)o1`, the inhibition is -1.67%.

Regarding `O=C(OCC#CCSc1nnc(-c2cccc3ccccc23)o1)c1cccs1`, the inhibition was 60.9%.

`O=C(CSc1nnc(-c2ccncc2)o1)c1cccc([N+](=O)[O-])c1`: the inhibition was -6.49%.

`O=C(CSc1nnc(-c2cccs2)o1)c1cccs1`: the inhibition is 11.9%.

In the case of `O=C(NCCSc1ccccc1)c1ccccc1`, the inhibition was -18.6%.

On to `O=C(c1ccco1)[C@@H]1[C@@H]2C(=O)N(c3ccccc3)C(=O)[C@@H]2C2c3ccccc3C=CN21` (stereo partly specified), for which the inhibition is -13.4%.

On to `COc1ccc(C)cc1S(=O)(=O)N(CC(=O)Nc1cccc([N+](=O)[O-])c1)c1ccccc1`, for which the inhibition was 0.46%.

Consider `Cc1cc(N2CCN(c3cccc(C)c3C)CC2)nc(-c2ccccc2)n1`, for which the inhibition was 6.21%.

As to `CC(C)(C)C(=O)Nc1nnc(Cc2ccccc2)s1`, the inhibition was 10.8%.

As to `CCOC(=O)CSc1nc2ccccc2c(=O)n1CC(C)C`, the inhibition is 7.35%.

With `CCOC(=O)C1(CCOc2ccccc2)CCN(Cc2ccc(-n3cccn3)cc2)CC1`, the inhibition was 4.73%.

Turning to `CCOC(=O)C1(CCOc2ccccc2)CCN(Cc2cccc(-n3cccn3)c2)CC1`, the inhibition was -2.65%.

On to `CCc1cc2c(SCC(=O)N(CC)c3c(N)n(Cc4ccccc4)c(=O)[nH]c3=O)ncnc2s1`, for which the inhibition is 5.81%.

As for `Clc1ccc(-c2csc(N/N=C/c3ccc4c(c3)OCO4)n2)cc1`, the inhibition is 48.7%.

`CCNC(=O)Nc1nc2ccccc2s1`: the inhibition is 4.21%.

With `Cc1ccc(OCCCCn2ccnc2)c(Cl)c1`, the inhibition was 56.8%.

Regarding `Cc1cc(OCCCCn2ccnc2)cc(C)c1Cl`, the inhibition was 51.5%.

On to `Cc1cc(OCCCn2ccnc2)cc(C)c1Cl`, for which the inhibition was 16.8%.

In the case of `Cc1cccc(Cl)c1OCCCCn1ccnc1`, the inhibition is 3.12%.

On to `O=C(CCN1C(=O)c2ccccc2C1=O)Nc1ccc(S(=O)(=O)N2CCOCC2)cc1`, for which the inhibition is -4.04%.

Consider `Cc1cc(C)cc(OCC(O)CN2C(=O)NC(C)(C)C2=O)c1` (stereo unspecified), for which the inhibition was -17.8%.

Take `FC(F)(F)c1cccc(NC(=S)N2CCN(c3ccccc3)CC2)c1`: the inhibition is -3.11%.

As for `CC(NC(=O)Cn1cc(C(=O)C2CC2)c2ccccc21)c1ccccc1` (stereo unspecified), the inhibition was 6.54%.

With `COC(=O)c1cc(C(=O)c2cc(Cl)ccc2O)coc1=N`, the inhibition was 3.92%.

For `CC(C)OC(=O)c1cc(C(=O)c2cc(Br)ccc2O)coc1=N`, the inhibition is -3.62%.

As to `Nc1nnc(SCC(=O)c2ccc([N+](=O)[O-])cc2)s1`, the inhibition was -6.55%.

As for `COc1ccc(S(=O)(=O)N(C)c2ccc(C(N)=O)cc2)cc1`, the inhibition was 3%.

For `O=C(NCc1ccc2c(c1)OCO2)C1CC(=O)N(C2CCCCCCC2)C1` (stereo unspecified), the inhibition was 5.14%.

Consider `Cc1ccc(-c2nnc(-n3ncc(C#N)c3N)c3ccccc23)cc1C`, for which the inhibition is -8.25%.

For the compound `COc1ccc2cc(C(=O)C3CCCN(C(=O)/C=C/c4ccccn4)C3)ccc2c1` (stereo unspecified), the inhibition was 1.13%.

`COc1ccc(-c2oc3ncn(CCN4CCOCC4)c(=N)c3c2-c2ccc(OC)cc2)cc1`: the inhibition was -3.67%.

As to `COc1ccc(C2c3c(ncn(Cc4ccco4)c3=N)Oc3ccc4ccccc4c32)cc1` (stereo unspecified), the inhibition was 38.6%.

Turning to `N=c1c2c(-c3ccccc3)c(-c3ccccc3)n(Cc3ccco3)c2ncn1CCO`, the inhibition was 20%.

In the case of `N=c1c2c(-c3ccccc3)c(-c3ccccc3)n(Cc3ccco3)c2ncn1CCCO`, the inhibition is 15.2%.

Consider `CS(=O)(=O)N(CC(=O)Nc1ccccc1C(=O)N1CCCC1)c1cccc([N+](=O)[O-])c1`, for which the inhibition was 3.06%.

On to `Cc1csc(Nc2cccc3ccccc23)n1`, for which the inhibition is 6.85%.

As to `Cc1ccc(C(=O)Nc2ccccc2-c2ccccc2)cc1[N+](=O)[O-]`, the inhibition was 14.5%.

As for `COC(=O)CSc1snnc1-c1ccc(F)cc1`, the inhibition was -0.55%.

`Cc1nn(Cc2c(Cl)cccc2Cl)c(Cl)c1/C=N/NC(=O)c1cccnc1`: the inhibition is -3.52%.

In the case of `CCc1ccc(NC(=O)C(NS(=O)(=O)c2cccc3nsnc23)c2ccccc2)cc1` (stereo unspecified), the inhibition was -4.05%.

Turning to `Cc1ccc(NC(=O)c2ccccc2)cc1OC(=O)c1ccccc1`, the inhibition is 6.17%.

In the case of `Cc1cccc(C(=O)Nc2cccc(OC(=O)c3cccc(C)c3)c2)c1`, the inhibition was 11.6%.

Take `OCCN1CCN(CC(O)COc2ccc(-c3ccccc3)cc2)CC1` (stereo unspecified): the inhibition is 5.51%.

For `OCCN1CCN(CC(O)COc2ccc(Cl)cc2)CC1` (stereo unspecified), the inhibition was 1.07%.

For `Cc1ccc(CS(=O)(=O)CCC(=O)NCCC2=CCCCC2)cc1`, the inhibition is 7.74%.

For the compound `CCCCc1n[nH]c(=S)n1Cc1ccccc1`, the inhibition is -1.46%.

With `COc1cccc2[nH]c3c(N4CCC5(CC4)OCCO5)ncnc3c12`, the inhibition was 1.2%.

Consider `CC(C)=CCc1cc([C@@H]2COc3c(ccc4c3C=CC(C)(C)O4)C2)c(O)cc1O`, for which the inhibition was 8.4%.

On to `CC1(C)C=Cc2c(ccc3c2OC[C@@H](c2ccc(O)cc2O)C3)O1`, for which the inhibition was 1.16%.

`COc1ccc2nc(NC(=O)c3cc(S(=O)(=O)N4CCOCC4)ccc3C)sc2c1`: the inhibition is 14.6%.

`O=C(c1cn(-c2ccccc2)nc1-c1ccccc1)N1CCOCC1`: the inhibition was -8.16%.

In the case of `COc1ccccc1/C=N/NC(=S)NCc1ccco1`, the inhibition is -0.41%.

As to `CCOC(=O)C1CCCc2c1[nH]c1c(C(=O)O)cccc21` (stereo unspecified), the inhibition is -6.94%.

Consider `CCOC(=O)c1ccc2[nH]c3c(c2c1)CCCC3C(=O)OCC` (stereo unspecified), for which the inhibition is -4.38%.

Take `CCOc1ccc(S(=O)(=O)N/N=C2/CC(c3ccccc3)Oc3ccccc32)cc1` (stereo unspecified): the inhibition is -11.9%.

Consider `COC(=O)C1C(c2ccccc2)C=CC(c2ccccc2)C1C(=O)O` (stereo unspecified), for which the inhibition is 1.24%.

As for `O=C1C=C(Nc2ccc(O)cc2)C(=O)c2ccccc21`, the inhibition was 5.07%.

For `O=C1C(Nc2ccccc2)=C(NS(=O)(=O)c2ccccc2)C(=O)c2ccccc21`, the inhibition is 8.84%.

Regarding `COC1=C(Nc2ccc(C)cc2)C(=O)c2ccccc2C1=O`, the inhibition is 12.8%.

`O=C1C(Cl)=C(Nc2ccccc2)C(=O)c2ccccc21`: the inhibition was -1.42%.

`Cc1ccc(NC2=C(Cl)C(=O)c3ccccc3C2=O)cc1`: the inhibition is -1.97%.

For the compound `CCCCNC1=CC(=O)C(=O)c2ccccc21`, the inhibition is 1.34%.

`O=C1C=C(Nc2ccccc2C(=O)O)c2ccccc2C1=O`: the inhibition is 1.72%.

In the case of `O=C1C(Nc2ccccc2)=C(N2CCCCC2)C(=O)c2ccccc21`, the inhibition was -1.08%.

As for `O=C(c1cc(-c2ccc(Cl)cc2)n(-c2ccc(Cl)c(Cl)c2)n1)N1CCOCC1`, the inhibition was -1.31%.

In the case of `Cc1ccc(OCC(=O)Nc2cccc3nsnc23)c(C)c1`, the inhibition was 7.75%.

Take `COCOc1ccc(C=O)cc1OCOC`: the inhibition was -3.9%.

On to `COc1cc(Cl)c(C)cc1NC(=O)c1ccc(S(C)(=O)=O)cc1`, for which the inhibition is 3.38%.

Regarding `CCOc1cc(C=O)ccc1OS(=O)(=O)c1ccc(NC(C)=O)cc1`, the inhibition is 5.36%.

Consider `COc1ccc(CN2C(=O)c3oc4ccccc4c(=O)c3C2c2ccc(O)c(OC)c2)cc1` (stereo unspecified), for which the inhibition is -7.03%.

With `Cc1onc(-c2cccc(Cl)c2Cl)c1C(=O)O/N=C(\N)c1ccc([N+](=O)[O-])o1`, the inhibition was 67%.
